Experimental data as given in PubChem BioAssay AID651958 (The Scripps Research Institute Molecular Screening Center, 2012).
About 2,000 (0.54%) of roughly 370,000 compounds were called active. The list comes from a sample in which actives are over-represented; it also holds similar structures and randomly drawn compounds. Unmarked numbers belong to inactive results. No stated cut-off is given here; in the data, active means inhibition above about 30%; inactive means the rest.

What follows are compounds tested on Crimean-Congo hemorrhagic fever virus L polyprotein viral ovarian tumor (vOTU) protease domain (assay: CCHFV vOTU protease inhibitors, primary screen, biochemical, Pep-AMC substrate, fluorescence (AID 651958; further: 0% = vehicle wells with enzyme and 100% = no enzyme wells)). Conditions: at 11.5 µM, active compounds read high.

| SMILES | inhibition |
| --- | --- |
| CC(C)c1c(CN(C)C(C)Cc2ccccc2)n(C)n(-c2ccccc2)c1=O (stereo not drawn) | 3.82% |
| O=C(c1ccc(F)cc1)N1CCC(C(=O)N2CCN(S(=O)(=O)c3ccccc3Br)CC2)CC1 | -5.29% |
| COC(=O)Cc1ccc(OC2(C)CCN(Cc3ccc4c(c3)OCCO4)C2)cc1 (stereo not drawn) | 0.88% |
| CC(C)(C)c1ccc(S(=O)(=O)NCC2CCN(C(=O)C(=O)c3cc4ccccc4o3)CC2)cc1 | 41.9% (active) |
| Cc1ccc(Sc2cc(N3CCOCC3)nc(-c3ccccc3)n2)cc1 | 13.3% |
| CC(C)(C)NC(=O)CN(C(=O)c1csnn1)c1ccccc1-c1ccccc1 | -7.68% |
| CCOc1ccc(NC(=O)CCCCCN2C(=O)[C@@H]3Cc4ccccc4CN3C2=O)cc1 | 13.7% |
| COc1c(Br)cc2c(C)c(C(=O)N3CCOCC3)oc2c1Br | -3.21% |
| Cc1cccc(C)c1NC(=O)CNC(=O)c1c(C)nn(-c2ccccc2)c1C | 33% (active) |
| O=S(=O)(Nc1ccc2[nH]ncc2c1)c1ccccc1Cl | -2.37% |
| COc1cc2c(cc1OC)C(Cc1cc(OC)c(OC)cc1[N+](=O)[O-])=NCC2 | 40% (active) |
| CCN(CC(=O)NCc1cccs1)c1nnnn1-c1ccccc1 | -6.07% |
| CC(C)Cn1c(N)c(C(=O)NCc2cccs2)c2nc3ccccc3nc21 | 85.8% (active) |
| CSCCC(NS(=O)(=O)c1ccc2c(c1)oc(=O)n2C)C(=O)NC1CCCc2ccccc21 (stereo not drawn) | 7.61% |
| COCCCN(C(=S)Nc1c(C)cc(C)cc1C)C(C)c1ccncc1 (stereo not drawn) | -6.09% |
| CC(C)[C@H](NC(=O)N1CCn2c1nc1ccccc12)C(=O)NCCc1ccccc1 | 25.4% |
| Cn1c(=NC(=O)c2ccc3c(c2)OCCO3)sc2cc(S(C)(=O)=O)ccc21 | -4.23% |
| CNc1nccc(-c2ccc(Cl)cc2)c1C#N | -58.4% |
| COc1ccc2c(c1)C(C)=CC(C)(C)N2C(=O)CNCc1ccc2c(c1)OCO2 | -2.62% |
| Cc1ccc([C@H]2C[C@H](O)[C@@H](n3cc(COC(=O)c4ccccc4)nn3)CN2C(=O)C2CCCCC2)cc1 | 9.18% |

| SMILES | inhibition |
| --- | --- |
| CCCn1c(=O)c2ccccc2n2c(SCC(=O)/C(C#N)=C(\C)N)nnc12 | -9.66% |
| CC(=O)NS(=O)(=O)c1ccccc1 | -12.3% |
| CCOC(=O)N(C)c1c(CC)nc2c(OCc3ccccc3C(=O)OC)cccn12 | 15.9% |
| O=C(Cc1ccc(NC(=O)C2CCCN(C(=O)CCc3ccccc3)C2)cc1)Nc1ccc(C(=O)N2CCOCC2)cc1 (stereo not drawn) | 23.1% |
| COc1ccccc1N(CC(=O)Nc1ccc(C)cc1Cl)S(=O)(=O)c1cccs1 | 1.37% |
| Cc1cc(C)cc(NC(=S)NC2CC3CCCC(C2)N3Cc2cccs2)c1 (stereo not drawn) | -9.42% |
| O=C(COc1ccc(Cl)cc1)N1CCN(S(=O)(=O)c2ccc(Cl)cc2)CC1 | 9.84% |
| CCOC(=O)c1c(C)[nH]c2c1-c1ccccc1C(=O)C2=O | 108% (active) |
| CC1(C)S[C@@H]2[C@H](NC(=O)COc3ccccc3)C(=O)N2C1C(=O)OCc1ccccc1 (stereo partly drawn) | 3.3% |
| CN1CCN(Cc2nc3cc(NC(=O)COc4ccc([N+](=O)[O-])cc4)ccc3n2C)CC1 | 33.6% (active) |
| COc1ccc(NC(=O)CNC(=O)Cn2ccc3ccccc3c2=O)c(OC)c1 | -6.81% |
| Cc1nn(CCCC(=O)NCc2ccccc2Cl)c(=O)c2nccn12 | 3.6% |
| CCCNC(=O)C1(C)CCN(C(=O)c2cc(F)ccc2C)C1 (stereo not drawn) | 6.2% |
| O=C(CSc1nc2[nH]ncc2c(=O)[nH]1)Nc1ccc(F)cc1 | -2.83% |
| O=S(=O)(c1ccc(Sc2nnc3ccccn23)nc1)N1CCOCC1 | -14.3% |
| Cc1ccc(S(=O)(=O)N2CCC(=O)N([C@H](COCc3ccccc3)C(C)C)CC2)cc1 | 3.62% |
| CCc1nc2ccc(C(=O)Nc3ccc(OC)c(OC)c3)cn2c1N(C)C(=O)c1cccc(OC)c1 | 7.94% |
| CCCn1c(N)c(C(=O)CSc2nnc(Cc3cccs3)n2C2CC2)c(=O)[nH]c1=O | -3.09% |
| CN1OC[C@@H]2CN(C(=O)c3cccnc3)[C@H](c3ccc(N4CCCCC4)cc3)C[C@@H]21 | -0.01% |
| Cc1ccc(S(=O)(=O)N2CCN(C(=O)c3cccs3)CC2)cc1 | -14.5% |

| SMILES | inhibition |
| --- | --- |
| CCC(C)(C(=O)NC1CCCC1)N(C(=O)CNC(C)=O)c1ccc(C)cc1 (stereo not drawn) | 7.89% |
| C=CCC[C@H](CCCCC)OC(=O)/C=C/[C@H](O)[C@@H](O)C[C@@H](O)CC=C | 18.2% |
| Oc1c(C=Nc2cccc3nsnc23)ccc2ccccc12 | 86% (active) |
| Clc1ccc(C(Cn2ccnc2)OCc2ccsc2Cl)c(Cl)c1 (stereo not drawn) | 9.88% |
| O=c1ccn([C@@H]2O[C@H](CNS(=O)(=O)c3cc4ccccc4s3)[C@@H](O)[C@H]2O)c(=O)[nH]1 | -7.44% |
| CCn1nc(C)c(CN2CCN(Cc3ccc(OC)c(C)c3C)C(CCO)C2)c1C (stereo not drawn) | -10.4% |
| CCOc1ccc(CNC(=O)C2CC(=O)N(C3CCCC3)C2)cc1OC (stereo not drawn) | 4.25% |
| CN(C)N1C(N)=C(C#N)C(c2ccc(Br)cc2)C2=C1CCCC2=O (stereo not drawn) | 35.1% (active) |
| CC(C)(C)OC(=O)NC(Cc1ccccc1)C(=O)NC(CSC1CCCCO1)C(=O)NN (stereo not drawn) | -4.89% |
| CC(C)C[C@H](NC(=O)C1CCC(CNC(=O)[C@@H]2CCCN2C(=O)OC(C)(C)C)CC1)C(=O)O (stereo partly drawn) | -6.89% |
| CCn1c(SCC(=O)NC2=NCCS2)nnc1C(C)NC(=O)c1ccccc1F (stereo not drawn) | 0.18% |
| CC(C)NC(=O)C1(C)CCCCN1Cc1cccc(C(F)(F)F)c1 (stereo not drawn) | 0.49% |
| O=C(NC1=CC(=O)c2ccccc2C1=O)c1ccccc1 | 101% (active) |
| Cc1ccccc1-n1c(SCC(=O)Nc2cccc3ccccc23)nc(O)cc1=O | 32.7% (active) |
| COc1cccc(NC(=O)Nc2nnc(N3CCCCC3C)s2)c1 (stereo not drawn) | 8.79% |
| O=C(Nc1cccc(S(=O)(=O)N2CCCCC2)c1)c1ccc2c(c1)OCO2 | 30.3% (active) |
| O=C(Nc1cc(S(=O)(=O)Nc2ccc(Cl)cc2)ccc1O)c1ccc(F)cc1F | 1.4% |
| COc1ccc(C(=O)OCC(=O)c2ccc(C)c(S(=O)(=O)N3CCOCC3)c2)cc1OC | -12.5% |
